An excerpt weighted towards active compounds, which were near 7.3% of everything screened.
VACV Venus inh – inhibitors of vaccinia virus (Venus reporter); Potency, µM (doses to about 36.5 µM), usual class: inhibitors; actives 0.46% (n = 330,000); Vaccinia virus Venus reporter expression, fluorescence; calls by dose curve; tested in A549 cells; further: nearly all actives have a fitted effect of over 30% in size
HCV inhibitor – blocks hepatitis C virus. actives 3.4% (n = 340,000). Potency, µM (top dose mostly 41.8 µM), hits mostly inhibitors. Huh7.5.1 HCVcc-Cre infection, luciferase reporter, 44 h. AID 651820; active means well fitted inhibition curve with a large enough effect; inconclusive means small, poorly fitted or top-dose-only effect, or another doubt; inactive means no such curve, though single readings can be large or run the other way
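Cells (1,000/well) were plated 4 h before compound, then infected with HCVcc-Cre virus (~0.5 moi). After 44 h further culture, infection was read as luciferase luminescence following a 15 min substrate incubation at room temperature.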
Vaccinia mCherry – vaccinia inhibition (mCherry reporter); Vaccinia virus mCherry reporter infection, fluorescence; Potency, µM (titrated, usually from 36.5 µM), actives largely listed as inhibitors; actives 0.63% (n = 310,000); AID 720579; calls by dose curve; tested in A549 cells; further: nearly all actives have a fitted effect of over 35% in size
HCMV antiviral – inhibitors of human cytomegalovirus; HFF cells, HCMV-luciferase reporter, 72 h; stronger effect = lower value; activity change, negative = inhibition, % at 57.5 µM; actives 4.5% (n = 410,000); AID 1259415; in the data active means activity change below about -60%; inconclusive means no clear call, values can overlap the other calls; inactive means above about -39%
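After 16 h attachment at 37C, HFF cells received test compound and HCMV-luciferase (1 PFU/cell); reporter luminescence read 72 h later, data normalized against buffer-only and known inhibitor Salinomycin.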
FMDV antiviral – foot and mouth disease virus antiviral activity; FMDV antiviral cell-based qHTS; actives 1.2% (n = 410,000); AID 1159524; Potency, µM (highest dose often 57.9 µM), actives largely listed as inhibitors; calls by dose curve; tested in HEK293T cells; further: read-out not given here; nearly all actives have a fitted effect of over 45% in size
Of the large screens only hits and unclear results are named; the others gave an inactive call.

CC(C)CCNC(=O)Nc1ccc2c(c1)N(Cc1ccccc1)C(=O)c1ccccc1S2	none (no result: HCV inhibitor)
Cc1ccc(NC(=O)C(c2ccc(Cl)cc2Cl)N2CCCC2)cc1 (stereo unspecified)	HCMV antiviral -64.9
CC(C)=CCC1=C(O)c2ccccc2C(=O)C1=O	none (no result: HCV inhibitor, HCMV antiviral)
C#CC[N+](C)(C)C(C#Cc1ccccc1)CC=C (stereo unspecified)	HCMV antiviral -88.8
Cc1cccc(N2CCN(C(=O)CCS(=O)(=O)c3ccc4c(c3)CC(=O)N4C)CC2C)c1 (stereo unspecified)	none (no result: HCV inhibitor)
Cn1c(=S)[nH]c2sc3c(c2c1=O)CCC(C(C)(C)C)C3 (stereo unspecified)	HCMV antiviral -95 (no result: VACV Venus inh, HCV inhibitor, Vaccinia mCherry, FMDV antiviral)
COc1ccc2nc(Nc3nc(CSc4nnnn4-c4ccccc4)cc(=O)[nH]3)nc(C)c2c1	HCV inhibitor inconclusive (no result: VACV Venus inh, Vaccinia mCherry)
COc1ccc(OC)c(-n2c(CNC3CCN(Cc4ccccc4)CC3)nc3ccccc3c2=O)c1	HCMV antiviral -106 (no result: VACV Venus inh, Vaccinia mCherry)
O=C(COC(=O)CCc1ccc(S(=O)(=O)N2CCCCC2)cc1)Nc1cccc2ccccc12	HCMV antiviral -106.3
Cc1cc(C)c(OCC(=O)N2CC=C(c3ccccc3)CC2)c(C)c1	HCMV antiviral -66.7 (no result: VACV Venus inh, Vaccinia mCherry)
NC(=O)c1nsc(C(=O)N(c2ccccc2F)C(C(=O)NCc2ccc(F)cc2)c2ccc(O)cc2)c1N (stereo unspecified)	HCV inhibitor 3.55µM, HCMV antiviral -102.4
O=c1cc(COc2ccccc2Cl)nc2scc(-c3ccccc3)n12	HCMV antiviral -87.6 (no result: HCV inhibitor)
CCOc1ccc(CCNC(=O)COC(=O)c2c(C)nn(-c3ccccc3)c2C)cc1OCC	HCV inhibitor inconclusive, HCMV antiviral -98.6
Cn1c(SCC(=O)N2CCCc3ccccc32)ncc(C(=O)Nc2ccccc2)c1=O	none (no result: HCV inhibitor)
Cc1cccc(C)c1OCC(O)CN1CCc2ccccc2C1 (stereo unspecified)	HCV inhibitor 13µM
COC(=O)c1ccc(NC(=O)c2nc(SCc3ccccc3F)ncc2Cl)cc1	none (no result: HCV inhibitor, HCMV antiviral, FMDV antiviral)
Cc1ccc(-n2c(-c3ccc(Cl)cc3)c[n+]3c2CCC3)cc1	HCV inhibitor inconclusive, HCMV antiviral -91.2, FMDV antiviral inconclusive (no result: VACV Venus inh, Vaccinia mCherry)
O=C1COc2ccc(S(=O)(=O)CCC(=O)N3CCN(c4cccc(Cl)c4)CC3)cc2N1	FMDV antiviral inconclusive (no result: VACV Venus inh, Vaccinia mCherry)
CCN(CC)C(=O)c1sc2c(c1C)c(=O)n(-c1ccccc1)c(=O)n2CC(=O)N(CC)c1cccc(C)c1	none (no result: HCV inhibitor)
Cc1cnc(N)c2c(=O)oc3ccccc3c12	HCV inhibitor 6.3µM
COC(=O)[C@H](CC(C)C)NS(=O)(=O)NC(=O)OC(C)(C)C	none (no result: HCV inhibitor, HCMV antiviral, FMDV antiviral)
OCCC1CN(Cc2ccc3c(c2)CCO3)CCN1C1CCCC1 (stereo unspecified)	HCMV antiviral -74.1
COc1ccc2sc(N(CCCN(C)C)C(=O)c3ccc(S(=O)(=O)N4CCc5ccccc5C4)cc3)nc2c1	VACV Venus inh 11µM, HCV inhibitor inconclusive, Vaccinia mCherry inconclusive, HCMV antiviral -98, FMDV antiviral 25µM
O=C(NCCc1ccccc1Cl)c1ccc(Cn2c(=O)c3cccn3c3cccnc32)cc1	VACV Venus inh inconclusive, Vaccinia mCherry inconclusive, HCMV antiviral -83.6 (no result: HCV inhibitor)
COc1ccc(-c2nn(-c3ccccc3)cc2C(=O)NC2CCC(C)CC2)cc1 (stereo unspecified)	none
CC1(C)C2CC[C@]3(C)C(CC=C4[C@@H]5C[C@@](C)(CO)[C@@H](O)C[C@]56C[C@@H](OC6=O)[C@]43C)[C@@]2(C)CC[C@@H]1O (stereo partly specified)	HCV inhibitor 1.3µM
Cn1nc(C(F)(F)F)c(-c2ccc(Br)cc2)c1NC(=O)Nc1ccc(F)cc1F	VACV Venus inh inconclusive, HCV inhibitor inconclusive, HCMV antiviral -92.3
CCOC(=O)c1[nH]nc(-c2cc(CC)c(O)cc2O)c1-c1cscn1	HCV inhibitor inconclusive, HCMV antiviral -103, FMDV antiviral 8.9µM (no result: VACV Venus inh, Vaccinia mCherry)
Cc1ccc(OCC(=O)Nc2cccc(S(=O)(=O)N3CCCCC3)c2)c([N+](=O)[O-])n1	HCV inhibitor inconclusive
CC1CCc2c(C(=O)OCC(=O)Nc3cccc(S(=O)(=O)N4CCCCCC4)c3)csc2C1 (stereo unspecified)	HCV inhibitor 7.08µM, HCMV antiviral inconclusive
Cc1nnc(NC(=O)c2ccc(S(=O)(=O)N3CCc4ccccc4C3)cc2)o1	none (no result: VACV Venus inh, Vaccinia mCherry)
COCCOC(=O)c1[nH]c2c(c1C)C(=O)CC(c1cc(OC)ccc1OC)C2 (stereo unspecified)	HCV inhibitor inconclusive
CCOC(=O)c1ccc(NC(=O)c2ccc3c(c2)C(=O)N(Cc2cccnc2)C3=O)cc1	FMDV antiviral 17.8µM (no result: VACV Venus inh, Vaccinia mCherry)
Cc1cc(Cl)c(S(=O)(=O)N2CCCC2)cc1OCC(=O)NC1CCCCC1	HCV inhibitor inconclusive, HCMV antiviral -96, FMDV antiviral inconclusive (no result: VACV Venus inh, Vaccinia mCherry)
Cc1ccc(NC(=O)c2ccc3c(c2)C(=O)N(CC2CCCO2)C3=O)cc1C (stereo unspecified)	none
Cc1cc(=O)oc2c(C(=O)/C=C/c3ccccc3)c(O)ccc12	none
